Compound activity: PubChem, several laboratories
The list is not random: actives were taken first. Their share in the collection is about 2.7%.
CF NFkB inh – blocks PAF-induced NF-kB reporter in cystic fibrosis cells; hit rate 0.86% among 360,000; KKLEB NF-kB-GFP reporter, GFP fluorescence overnight; AID 588850; inhibition, % at 5 µM;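 active means at least 50% inhibition at 5 µM, scaled per plate between neutral and stimulator controls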;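 further: PAF is a Pseudomonas aeruginosa culture filtrate used as stimulus; plate controls were PAF-stimulated DMSO wells for no effect and unstimulated DMSO wells for full effect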
TRPM1 prom inh – reduces MITF-dependent TRPM1 promoter luciferase signal; SK-MEL-5 TRPM1 promoter luciferase, 24 h; inhibition, % at 12.5 µM; hit rate 0.83% among 330,000; AID 488899;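 active means mean inhibition across replicates of 60% or more, whatever share of single replicates reaches that level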
KKLEB tox – counter-screen for CF NF-kB inhibitors: cytotoxicity; KKLEB CF airway cells viability, ATPlite luminescence, overnight; active compounds read low; cells stimulated with P. aeruginosa culture filtrate; activity change (cytotoxicity), % at 5 µM; hit rate 0.36% among 360,000; AID 602141;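 active means corrected activity change at or below -50% at 5 µM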
Shn3 3UTR inh – inhibitors of Schnurri-3 3'UTR reporter in osteoblasts | hit rate 0.52% among 360,000 | inhibition, % at 12.5 µM | Clone20 osteoblast Shn3 3'UTR firefly luciferase, 24 h;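 active means mean inhibition of at least 75% with every replicate also reaching 75%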;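 further: 0% = median of neutral control wells and 100% = pilot-screen positive control compound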
HIF-2a inh – blocks HIF-2a reporter activity; inhibition, % at 18.8 µM; hit rate 0.72% among 360,000; 786-0 RCC cells HIF-2a reporter, luciferase luminescence, overnight;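 active means inhibition of the luminescence signal of 40% or more relative to plate controls, in a single-dose primary screen at 18.75 µM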
Peg3 promoter – reduces Peg3 promoter-driven luciferase expression in HeLa; HeLa PEG-Prom luciferase reporter, luminescence, overnight; inhibition, % at 20 µM; hit rate 1.7% among 360,000;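 active means inhibition of at least 50% at 20 µM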
Mdm2 MdmX conf – Mdm2/MdmX (human) interaction inhibition, confirmed; shares compounds with HIF-2a inh; SaOS-2 split-luciferase Mdm2/MdmX complementation, luminescence; inhibition, % at 8 µM; hit rate 99% among 740;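 active means mean inhibition of the luminescence signal across two replicates at or above 26 percent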
Target sequence (O15151 whole entry, looked up): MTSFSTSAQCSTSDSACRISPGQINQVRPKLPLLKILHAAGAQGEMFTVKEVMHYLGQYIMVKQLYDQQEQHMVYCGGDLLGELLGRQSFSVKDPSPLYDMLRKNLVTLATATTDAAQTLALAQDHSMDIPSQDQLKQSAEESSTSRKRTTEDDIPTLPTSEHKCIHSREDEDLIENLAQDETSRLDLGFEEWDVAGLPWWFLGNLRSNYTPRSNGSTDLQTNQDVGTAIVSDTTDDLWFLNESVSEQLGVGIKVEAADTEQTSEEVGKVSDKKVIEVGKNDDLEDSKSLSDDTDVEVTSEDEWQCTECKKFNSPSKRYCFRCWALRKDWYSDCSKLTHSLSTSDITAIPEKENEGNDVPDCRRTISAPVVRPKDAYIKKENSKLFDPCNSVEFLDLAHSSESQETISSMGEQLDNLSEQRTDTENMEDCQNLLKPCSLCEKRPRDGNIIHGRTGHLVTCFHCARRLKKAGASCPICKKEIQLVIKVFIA
Target sequence (Q00987 whole entry, looked up): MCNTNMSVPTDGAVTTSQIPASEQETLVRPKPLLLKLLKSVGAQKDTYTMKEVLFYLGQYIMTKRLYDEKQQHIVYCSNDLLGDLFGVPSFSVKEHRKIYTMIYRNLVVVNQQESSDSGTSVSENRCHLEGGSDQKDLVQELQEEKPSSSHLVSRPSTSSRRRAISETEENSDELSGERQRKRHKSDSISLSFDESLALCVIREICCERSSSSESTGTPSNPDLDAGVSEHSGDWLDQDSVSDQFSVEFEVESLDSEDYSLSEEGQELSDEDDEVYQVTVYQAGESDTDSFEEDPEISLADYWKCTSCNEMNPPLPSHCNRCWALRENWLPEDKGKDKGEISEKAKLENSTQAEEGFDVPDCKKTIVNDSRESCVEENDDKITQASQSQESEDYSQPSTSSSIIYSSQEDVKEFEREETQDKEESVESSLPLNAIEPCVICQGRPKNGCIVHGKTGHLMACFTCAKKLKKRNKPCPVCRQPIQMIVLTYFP
HIF-2a conf – HIF-2a inhibition, single concentration confirmation; shares compounds with HIF-2a inh; 786-0 RCC cells, HIF-2a luciferase reporter luminescence, overnight; inhibition, % at 18.8 µM; hit rate 56% among 1,800; AID 651580;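 active means mean inhibition across four replicates of at least 40 percent at the single tested concentration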
HIF-1a counter – HIF-1a inhibition counter-screen for HIF-2a hits. MiaPaCa-2 HIF-1a luciferase reporter, desferoxamine, overnight. shares compounds with HIF-2a inh. hit rate 72% among 1,800. inhibition, % at 18.8 µM;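 active means mean inhibition of the reporter signal across four replicates at the single tested dose of 50% or more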
The depositor's hits bear a star; u = inconclusive; x = no result shown.

SMILES	CF NFkB inh	TRPM1 prom inh	KKLEB tox	Shn3 3UTR inh	HIF-2a inh	Peg3 promoter	HIF-2a conf	HIF-1a counter	others
O=C(CCc1nc2ccccc2c(=O)[nH]1)N1CCN(S(=O)(=O)c2ccccc2Br)CC1	25	26	-12	-2	48*	7	23	89*
CCOC(=O)COc1ccc(S(=O)(=O)N2CCN(c3ccc(F)cc3)CC2)cc1	-14	-5	2	-12	43*	2	-1	0
CC(=O)c1ccc(-c2ccc(C(=O)Nc3nc(-c4ccccn4)cs3)o2)cc1	-13	4	2	37	-69	76*	x	x	Mdm2 MdmX conf=99*
Cc1ccc(-c2csc3ncnc(SCC(N)=O)c23)cc1	23	-8	6	-1	11	19	x	x
C#CCN(C[C@@H]1[C@@H](OC(=O)NCC2CCCCC2)[C@@H](OC(=O)NCC2CCCCC2)Cn2c(=O)n(CCCCCC)c(=O)n21)S(=O)(=O)c1ccc(C)cc1	-17	x	2	33	2	12	x	x
Nc1nc(=S)c2ncn(C3OC(CO)C(O)C3O)c2[nH]1 (stereo unspecified)	-9	10	-2	-33	11	29	x	x
Clc1ccccc1OCc1nnc(-c2ccccc2Br)o1	14	-107	-5	-83	-312	-321	x	x
NC(=O)c1ccc(NC(=O)C#Cc2ccccc2)cc1	22	7	2	16	-10	58*	x	x	Mdm2 MdmX conf=101*
Cc1noc(C)c1Cn1c(C)c(C(=O)NCc2ccc3c(c2)OCCO3)sc1=O	1	x	8	12	13	8	x	x
COc1cccc(/C=C2/CCC(CN(C)C)C2=O)c1 (stereo unspecified)	-71	97*	11	78	60*	96*	21	103*
O=c1cccc2c1c1cc[nH]c3ccc(=O)n2c31	47	29	-4	-27	36	28	x	x	Mdm2 MdmX conf=93*
CSC(=Nc1ccccc1)N=C(SCc1ccccc1)N(C)C	37	116*	-11	93*	83*	96*	74*	107*
CC(=O)C1(O)CCC2C3CC(C)C4=CC(=O)CCC4(C)C3CCC21C (stereo unspecified)	48	x	16	0	11	-1	x	x
CN(C)CCCn1c(=S)[nH]c2ccccc2c1=O	-9	-5	12	-9	17	-3	x	x
CC1(C(=O)NS(=O)(=O)c2ccc(Br)cc2)CCN1C(=O)c1cccc(F)c1 (stereo unspecified)	-2	x	-3	7	5	2	x	x
Cc1cc2nc(Sc3c([N+](=O)[O-])nc(C)n3Cc3ccccc3)[nH]c2cc1C	44	9	-13	-41	53*	33	17	32
CC(C)COc1ccc(C(=S)N2CCCC2)cc1	-17	-10	-2	-1	57*	-9	58*	-7
Cc1nc2nc(C)n(CCN3CCOCC3)c(=O)c2c(-c2cccc([N+](=O)[O-])c2)c1C(=O)CCCCCCCCCCN1CCC(c2ccccc2)(c2ccccc2)CC1	18	99*	-21	u	84*	95*	17	107*
Cc1ccccc1N(Cc1cc(=O)[nH]c2ccccc12)C(=O)CCl	34	54	-11	12	27	58*	x	x	Mdm2 MdmX conf=102*
O=C(Nc1nc2ccccc2s1)c1ccc2sc([C@H]3C[C@H](O)[C@@H](CO)O3)nc2c1	-6	x	-8	-51	-277	-101	x	x
Cc1ccc(-c2nc3ncccc3o2)cc1NC(=O)c1cccs1	-20	-3	7	-18	-18	-16	x	x
O=C(/C=C/c1ccccc1)/C=C/c1ccccc1	-80	79*	-17	64	94*	110*	4	103*
O=[N+]([O-])c1ccc(-c2ccc(/C=N/Nc3nc(N4CCCC4)nc(N4CCCC4)n3)o2)cc1	-9	68*	-62*	33	11	31	x	x	Mdm2 MdmX conf=91*
O=C(NC(=Nc1nc2ccccc2o1)NC(=O)c1ccccc1)c1ccccc1	-20	-55	8	-14	-186	-95	x	x
CNc1ccc(Br)cc(C(=O)/C=C/c2ccc(OC)cc2OC)c1=O	-2	10	0	0	4	-45	x	x
SMILES	CF NFkB inh	TRPM1 prom inh	KKLEB tox	Shn3 3UTR inh	HIF-2a inh	Peg3 promoter	HIF-2a conf	HIF-1a counter	others
CC1(C(=O)NS(=O)(=O)c2ccc(F)cc2F)CCN1C(=O)C/C=C/c1ccccc1 (stereo unspecified)	-12	x	-4	-10	-9	13	x	x
CC(O)CC(=O)OC[C@]12CC[C@H]3[C@@](C)(CC[C@H]4C(C)(C)CCC[C@]34C)[C@@H]1CC(C1=CC(=O)OC1O)O2 (stereo partly specified)	104*	x	-88*	93*	93*	99*	96*	107*
Cn1cc(CN2CCC(C(=O)NC(c3ccc(F)cc3)c3ccc4ccccc4n3)CC2)c2ccccc21 (stereo unspecified)	7	x	0	45	92*	101*	-3	106*
O=C(COC(=O)/C=C/c1cccc(F)c1)NCc1ccc2c(c1)OCO2	9	x	12	-8	0	-9	x	x
CC1=CC(C)(C)Nc2ccc(OC(=O)CN3C(=O)CCC3=O)cc21	11	-1	-10	31	74*	44	88*	90*
C[C@@]12C(C[C@H](O)[C@@]34C[C@@H](CCC13)[C@@H](CO)C4=O)[C@](C)(C(=O)O)CC[C@@H]2O (stereo partly specified)	22	x	-1	-10	6	-9	x	x
Cc1nn(-c2ccc(F)cc2)c2nc(N)c(C#N)c(-c3ccc(O)c(O)c3)c12	10	21	-1	16	24	41	x	x
CSc1ccc(C(O)c2ncc(-c3ccc(F)cc3)[nH]2)cc1 (stereo unspecified)	-8	x	-2	-15	-26	-3	x	x
NC(Cc1ccc(Cl)cc1)c1csc(NC(=O)NCC2CCCCC2)n1 (stereo unspecified)	22	x	-17	84*	61*	92*	-23	101*
CC(=O)N1CCc2cc(NC(=O)C3(C)CCN3Cc3ccccc3OC(F)F)ccc21 (stereo unspecified)	-7	x	1	14	-48	0	x	x
OC(c1ccccc1)C(NCc1ccccc1)c1ccccc1 (stereo unspecified)	-29	x	-1	-15	-14	0	x	x
CC(=O)SC(C[N+](=O)[O-])c1cn(C(C)=O)c2ccccc12 (stereo unspecified)	-17	106*	5	35	46*	106*	96*	86*
CC(=NNC(=S)Nc1cccc(Cl)c1)c1ccccn1	12	33	-14	84	72*	93*	-167	40
